Bioassay records deposited in PubChem BioAssay by University of Kansas High Throughput Screening Laboratory.
Sampled rows, rich in hits. Any-hit rate of the full collection: about 3.5%.
mHTT CaM bind – mHTT-calmodulin interaction abrogation; P42858; inhibition, % at 15 µM; AID 1671202; hit rate 3.6% among 190,000; AlphaScreen His-mHTT/GST-CaM binding, luminescence
Pf apPOL inh – Pf-apPOL DNA polymerase inhibition | Recombinant Pf-apPOL, molecular beacon fluorescence, 1.5 h | inhibition, % at 10 µM | hit rate 0.25% among 210,000 | AID 1794808
Numbers stand for hits; n = inactive; x = no result shown; + = active, no number. Cut-off read from the data, not from the text of the source: active = inhibition above about 50%; inactive = the rest.

SMILES | mHTT CaM bind | Pf apPOL inh
Cc1ccn2c(-c3csc(Nc4ncccn4)n3)c(C)nc2c1 | n | n
Cc1ccc(-c2cc(C(=O)N3CCCCCC3)ccn2)s1 | n | n
CN(C)c1cc(Nc2ccccc2)c2c3c(onc13)-c1ccccc1C2=O | 96 | n
CCN(Cc1cc(-c2ccc(F)cc2)on1)C(=O)c1cccs1 | n | n
O=C(NCc1ccc(Cl)cc1)c1nc(-c2ccncc2)cs1 | 66 | n
COc1cc(C2C(C#N)=C(N)Oc3c2[nH]c(=O)[nH]c3=O)cc(OC)c1OC (stereo not given) | n | 97
COc1ccc(-c2cc3nc4c(c(=O)n3[nH]2)CN(C(=O)Cc2cccc(C)c2)CC4)cc1 | n | n
O=C1S/C(=C\c2ccccc2F)C(=O)N1CNc1ccc(I)cc1 | n | n
O=C(c1cnccn1)N1CCN(c2ccc(N3CCOCC3)nn2)CC1 | n | n
O=Cc1ccc(-c2ccc([N+](=O)[O-])cc2)o1 | n | n
COc1cccc(C2=NC(C(C)C)NC(c3cc(Br)ccc3O)C2)c1 (stereo not given) | 81.0 | n
Cc1cc(NC(=O)CSc2nc3n[nH]c(C)c3c(=N)n2-c2ccc(Cl)c(C)c2)no1 | n | n
COCCNC(=O)C1CCc2sc(C(=O)N3CCCCC3)cc2C1 (stereo not given) | n | n
C=CCNC(=O)COc1ccc(Br)cc1C | n | n
O=C(O)C1Nc2cc(Cl)cc(Cl)c2C2C=CCC12 (stereo not given) | 99 | n
N#Cc1cnc2ccccc2c1N1CCC(C(=O)Nc2ccc(F)cc2F)CC1 | n | n
CSc1ccc(N2CC(c3nnc(NC(=O)c4ccco4)o3)CC2=O)cc1 (stereo not given) | 65.0 | n
Cc1c(N=Cc2cn(-c3ccccc3)nc2-c2cccnc2)c(=O)n(-c2ccccc2)n1C | n | n
CC1CC(=O)N(c2ccc(NCc3cccnc3)c([N+](=O)[O-])c2)C1=O (stereo not given) | n | n
COc1cccc2c1NC(c1ccc(Cl)cc1)C1CC=CC21 (stereo not given) | 59 | n
CCN1CC2=C(OC(N)=C(C#N)C2c2cccs2)/C(=C/c2cccs2)C1 (stereo not given) | 60 | x
COc1ccc(Cl)cc1N1CCN(C(C)C(=O)Nc2ccc(C)cc2)CC1 (stereo not given) | 99 | n
O=[N+]([O-])c1cccc(C=Nc2cc(Cl)ccc2O)c1 | 59 | n
O=[N+]([O-])c1ccc(N2CCN(CCO)CC2)c2ncccc12 | n | n
O=S1(=O)N=C(N/N=C/c2ccccn2)c2ccccc21 | + | x
SMILES | mHTT CaM bind | Pf apPOL inh
O=C(NCCCc1ccccc1)C1CCc2nc(N3CCOCC3)ncc2C1 (stereo not given) | n | n
O=C1NN(c2cccc(Cl)c2)C(=O)/C1=C/c1ccc(-c2ccccc2[N+](=O)[O-])o1 | n | n
O=C(NCCc1ccccn1)c1ccnc(N2CCNC(c3ccccc3)C2)c1 (stereo not given) | n | n
Cc1c(C(=O)O)oc2ccc(S(=O)(=O)N3CCCCC3C)cc12 (stereo not given) | n | n
CC(C)C(=O)N1CCc2c(c(C(=O)NCc3ccccc3)nn2C)C1 | n | n
Cc1c(C)n2c(SCCC(C)C)nnc2[nH]c1=O | n | n
O=C(NC=Nc1cc([N+](=O)[O-])c(-c2ccncc2)n1-c1ccccc1)c1cccc(O)c1 | 64 | n
O=C(Nc1nc(-c2cc([N+](=O)[O-])cs2)cs1)c1ccc(S(=O)(=O)N2CCCCC2)cc1 | n | n
CCC(=O)Oc1ccc2c(=O)c(-c3ccc(Cl)cc3)coc2c1 | n | n
CC1=C(C(=O)Nc2ccc(C(C)C)cc2)C2(CCCCC2)OC1=O | n | n
Cc1ccc(NC(=O)N2CC3CCCN3c3ccccc32)c(C)c1 (stereo not given) | 67.1 | n
C=CCn1c(=O)c(C(=O)Nc2ccccc2)c(O)c2ccccc21 | n | n
Cc1ccc(Sc2cc(C)c(C#N)c(Sc3ccc(C)cc3)n2)cc1 | x | n
COc1ccc(OC)c(NC(=O)N2CCCC2c2ccccc2Cl)c1 (stereo not given) | n | n
O=C(C=Cc1ccc([N+](=O)[O-])cc1)c1ccc2ccccc2c1 | n | n
CC(C)Sc1cccc(-c2nnc(NC(=O)c3cc(-c4ccco4)on3)o2)c1 | n | n
O=C(NCCCn1cccc1)C1CC(=O)N(c2ccc(F)cc2)C1 (stereo not given) | n | n
Cc1nnsc1C(=O)N1CCN(c2ccc(F)cc2)CC1 | x | n
CCCCC1=NN(C(=O)COc2ccc(Cl)c(C)c2)C(O)(C(F)(F)F)C1 (stereo not given) | 100 | n
Cc1ccc(S(=O)(=O)N=C(Nc2ccccn2)c2ccccc2)cc1 | n | n
CC1CCN(C(=O)c2cc3c(s2)CCC(C(=O)NC2CCCC2)C3)CC1 (stereo not given) | n | n
O=C(C=Cc1ccccc1)NCC1(O)CCCC1 | n | n
CC(C)Cn1cc2c3c(cccc31)CN(C(=O)Cc1cccs1)CC2 | 64 | n
COc1cc2c(cc1OC)C(C(=O)N1CCOCC1)C(c1ccc(SC)cc1)N(C)C2=O (stereo not given) | n | n
COc1ccc2c(c1)CN(c1ccc(C)cc1)CO2 | 53.0 | n
SMILES | mHTT CaM bind | Pf apPOL inh
CC(C)NC(=O)c1ccc2c(c1)N(C)C(=O)CS2 | n | n
N#Cc1nc(COc2ccccc2Cl)oc1N1CCN(Cc2ccccc2)CC1 | 52.0 | n
COc1cccc(C(=O)Nc2nnc3ccccn23)c1 | 71 | n
COc1ccc(-c2nc3ccccn3c2NC(=O)C2CCCCC2)cc1OC | 59 | n
O=C(c1ccc(OCC2CCCN(C(=O)c3ccncc3)C2)cc1)N1CCCC1 (stereo not given) | n | n
COCCn1cc2c3c(cccc31)CN(C(=O)Cc1c(F)cccc1Cl)CC2 | n | n
CC(C)c1cccc(C(C)C)c1NC(=O)c1cncc(Br)c1 | n | n
Cn1cc2c3c(cccc31)CN(C(=O)C1CCCCC1)CC2 | 62 | n
CC(c1ccccc1)N1CCN(S(=O)(=O)c2cccc(F)c2)CC1 (stereo not given) | n | n
Cc1ccc(O)c(C=Nc2ccc(Br)c3cccnc23)c1 | 101.0 | n
CCCOc1ccc(/C=C2\C(=O)ON=C2C)cc1OCC | 85.0 | n
Cc1ccc2nc(C3CN(C(=O)c4cc(-c5cccs5)[nH]n4)C3)[nH]c2c1 | 53 | n
CCCNC(=O)N1CCC2(CC1)Nc1cc(F)ccc1-n1cccc12 | n | n
CC(C)CCNC(=O)C1CCCN(c2ncnc3c2oc2ccccc23)C1 (stereo not given) | n | n
Cc1ccc(N(C)C(=O)c2coc(=O)c3ccccc23)cc1C | n | n
O=C(c1c[nH]c2ccccc12)N1CCC2(CC1)NC(=O)N(Cc1ccc(Cl)cc1)C2=O | 90 | n
CCOc1ccc(NC(=O)C2CCN(c3cc(=O)n(C)c(=O)n3CC)CC2)cc1 | 60.7 | n
Cc1cc(Cl)ccc1OCC(O)CN1CCN(C)CC1 (stereo not given) | n | n
O=C(Nc1cccc(F)c1)c1cc(S(=O)(=O)NCc2ccccc2Cl)ccc1F | n | n
COc1ccc2nc(-c3ccc(OC)c(NC(=O)CC4CCCC4)c3)cn2n1 | n | n
NS(=O)(=O)c1ccc2[nH]c3c(c2c1)CCCC3 | n | n
CCC(C)(C(=O)NC1CCCCC1)N(C)C(=O)Cc1c[nH]c2ccccc12 (stereo not given) | n | n
CN(C)c1ncncc1N1CCC(C(=O)N2CCN(c3ccccc3F)CC2)CC1 | n | n
Cc1noc(C2CN(C(=O)CC(C)(C)C)CC23CCOCC3)n1 (stereo not given) | n | n
